Bioassay records as filed in PubChem.
This is a sample that favours compounds with a hit; in the whole collection about 7.5% have one here.
FMDV inh – High Throughput Screening for Foot and Mouth Disease Virus Antivirals; FMDV antiviral cell-based qHTS; Potency, µM (titrated, usually from 57.9 µM), for the others: at the top dose activity change, negative = inhibition, actives largely listed as inhibitors; actives 1.2% (n = 410,000); AID 1159524, 2015; calls by dose curve; tested in HEK293T cells; also: read-out not given here; potency is read from the fitted curve at half-maximal effect; nearly all actives have a fitted effect of over 45% in size
HCMV antiviral – qHTS Assay for inhibitors of the human cytomegalovirus (HCMV); HFF cells, HCMV-luciferase reporter, 72 h; stronger effect = lower value; activity change, negative = inhibition, % at 57.5 µM; actives 4.5% (n = 410,000); in the data active = activity change below about -60%; inconclusive = no clear call, values can overlap the other calls; inactive = above about -39%
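Inhibition of viral replication was scored as loss of reporter luminescence in HFFs infected with HCMV-luciferase (MOI 1 PFU/cell) for 72 h; compounds tested at 2 doses, normalized to buffer and Salinomycin controls.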
Vaccinia Venus – qHTS for Stage-Specific Inhibitors of Vaccinia Orthopoxvirus: Venus Reporter Primary qHTS; Vaccinia virus Venus reporter expression, fluorescence; Potency, µM (top dose mostly 36.5 µM), without a hit: top-dose activity change, negative = inhibition, usual class: inhibitors; actives 0.46% (n = 330,000); calls by dose curve; tested in A549 cells; also: potency is read from the fitted curve at half-maximal effect; nearly all actives have a fitted effect of over 30% in size
Giardia FBPA inh – qHTS Assay for Inhibitors of Fructose-1,6-bisphosphate Aldolase from Giardia Lamblia; purified Giardia FBPA; A8B2U2; Potency, µM (top dose mostly 59.6 µM), inactives show at the highest dose activity, negative = inhibition, actives largely listed as inhibitors; actives 0.71% (n = 290,000); AID 2451, 2010; also: potency is read from the fitted curve at half-maximal effect; nearly all actives have a fitted effect of over 55% in size
Target sequence (A8B2U2 whole entry, looked up): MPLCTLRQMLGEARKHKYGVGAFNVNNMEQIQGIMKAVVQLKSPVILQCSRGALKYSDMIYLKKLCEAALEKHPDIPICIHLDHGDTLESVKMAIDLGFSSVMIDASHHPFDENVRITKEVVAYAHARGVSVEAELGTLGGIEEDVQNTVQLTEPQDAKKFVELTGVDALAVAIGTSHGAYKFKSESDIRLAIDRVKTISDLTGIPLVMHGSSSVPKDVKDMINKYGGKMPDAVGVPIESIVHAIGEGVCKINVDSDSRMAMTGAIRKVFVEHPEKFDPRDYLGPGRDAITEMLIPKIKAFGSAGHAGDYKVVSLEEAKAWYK
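40 nM FBPA preincubated 10 min at RT with compound (up to 57.5 uM final), then substrate plus GAPDH/TPI/NAD/arsenate coupling and diaphorase/resazurin added. Fluorescence read after 20 min at RT, 525/598 nm.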
HCV inh – qHTS Assay for Inhibitors of Hepatitis C Virus (HCV); Huh7.5.1 HCVcc-Cre infection, luciferase reporter, 44 h; Potency, µM (titrated, usually from 41.8 µM), for the others: at the highest dose activity change, negative = inhibition, usual class: inhibitors; actives 3.4% (n = 340,000); AID 651820, 2012; also: potency is read from the fitted curve at half-maximal effect
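Infectious HCV cell culture screen: compound-treated cells (1,000/well, pre-plated 4 h) are infected with HCVcc-Cre at roughly 0.5 moi and grown 44 h. Infection is quantified by luciferase signal after 15 min substrate incubation at room temperature.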
VACV mCherry inh – qHTS for Stage-Specific Inhibitors of Vaccinia Orthopoxvirus: mCherry Reporter Primary qHTS; Vaccinia virus mCherry reporter infection, fluorescence; Potency, µM (titrated, usually from 36.5 µM), for inactives: top-dose activity change, negative = inhibition, hits mostly inhibitors; actives 0.63% (n = 310,000); AID 720579, 2013; calls by dose curve; tested in A549 cells; also: potency is read from the fitted curve at half-maximal effect; nearly all actives have a fitted effect of over 35% in size
* = called active by the depositor; i = inactive; ? = inconclusive; nt = no result given; [ ] = another dose, or the depositor's remark. Unless noted, calls follow the shape of the dose curve; as a rule, active = well fitted curve in the direction sought with a large enough effect; inconclusive = small, poorly fitted or top-dose-only effect, or another doubt; inactive = no such curve, though single readings can be large; an effect the other way counts as inactive or inconclusive. % is scaled to controls: 0 for no effect and ±100 for the full control effect.

SMILES	FMDV inh	HCMV antiviral	Vaccinia Venus	Giardia FBPA inh	HCV inh	VACV mCherry inh
COc1ccc(CN2CCc3c(c(=O)n4ncc(C(=O)N5CCN(c6ccc(F)cc6)CC5)c4n3C)C2)cc1	?	?	-16%[7.34 µM]	nt	nt	-22%
O=c1c2ccccc2nc(-c2cccs2)n1-c1ccccc1	-26%	2	-10%	5%	4%	nt
COc1ccc(-n2c(C)c([N+](=O)[O-])c3ccc(O)c(CN4CCCCC4)c32)cc1	?	-73*	-17%	-8%	-12%	-18%
COc1ccc(Cl)cc1NC(=O)c1ccc2nc(Cc3ccccc3)oc2c1	-20%	-33	5%	nt	nt	-6%
O=C1C(n2ccc3ccccc32)c2cccc(F)c2N1Cc1ccc(C(F)(F)F)cc1 (stereo not given)	nt	15	nt	nt	nt	nt
O=C(O)c1ccccc1C(=O)Nc1n[nH]c(=S)s1	-5%	-34	-9%	10µM*	10%	-13%
O=C(Nc1cc(C(F)(F)F)ccc1N1CCCCC1)c1cccc([N+](=O)[O-])c1	-25%	-77*	-19%	3%	?	-29%
CC(C)c1ccc(NC(=O)CSc2nc(=O)n(Cc3cccnc3)c3c2CCC3)cc1	?	-107*	-20%	nt	nt	-24%
COc1cc(C=C(c2nc3ccccc3s2)c2nc3ccccc3s2)ccc1O	2%	?	i	-3%	?	-1%
Cc1onc(-c2ccccc2Cl)c1C(=O)Nc1ccccc1C(N)=O	11µM*	-35	-15%	2%	-29%	nt
O=C(Nc1ccc2c(c1)OCCO2)C1CCN(c2nnnn2-c2ccccc2)CC1	?	-15	nt	15%	-17%	nt
CCc1ccc(-c2nc(CN3CCC(C(=O)NCc4ccccc4OC)CC3)c(C)o2)cc1	?	-38	nt	9%	10µM*	nt
CCc1nc2ccc(C(=O)Nc3cccc(C(C)=O)c3)cc2nc1CC	?	-16	-14%	-1%	?	-7%
COCCN(C(=O)CSc1nnc(-c2ccccc2OC)o1)c1c(N)n(CC(C)C)c(=O)[nH]c1=O	-11%	13	-13%	nt	13%	0%
C[C@H]1CN([C@@H](C)CO)C(=O)c2cc(NC(=O)C3CCCCC3)ccc2O[C@H]1CN(C)C(=O)Nc1ccc2c(c1)OCO2	-15%	21	-22%	nt	1µM*	i
COc1ccc(C2=NN(C(=O)c3ccco3)C(c3cccs3)C2)cc1OC (stereo not given)	8%	62	?	nt	nt	?
C(=N\Nc1nc2ccccc2[nH]1)/c1cccc2nccnc12	16%	-15	?	-7%	?	?
FC(F)(F)c1cc(-c2ccco2)nc(-n2cnc3ccccc32)n1	-10%	-10	nt	-2%	?	nt
COc1ccc(-n2cc(-c3ccccc3)[nH]c2=S)c(OC)c1	?	-65*	nt	14%	?	nt
Cc1ccc(NC(=O)Cn2nc(Cc3ccncc3)c3ccccc3c2=O)c(Cl)c1	-20%	-97*	-7%	nt	nt	-19%
O=C1c2ccc3c4c(ccc(c24)C(=O)N1c1cccc(O)c1)C(=O)N(c1cccc(O)c1)C3=O	?	-88*	nt	?	5µM*	nt
CC(=O)c1c(C)[nH]c(C(=O)CSc2nnc(-c3ccccc3)o2)c1C	?	-20	-14%	-4%	8.9µM*	nt
CCC(C)Nc1nc(N)c([N+](=O)[O-])c(NCc2ccccc2)n1 (stereo not given)	?	-26	nt	3%	11µM*	nt
Cc1ccc(C)c(N2CCN(S(=O)(=O)c3cc(-c4cc(C)no4)ccc3C)CC2)c1	-23%	0	-21%	nt	nt	-21%
COc1ccc(-c2nc3ccc(C)cn3c2Nc2ccc3c(c2)OCO3)cc1	17%	-106*	8%	nt	nt	15%
COc1ccc(NC(=O)c2oc3ccccc3c2NC(=O)C2CC2)cc1	-13%	-23	nt	-6%	-26%	nt
